Laboratory results from ChEMBL document CHEMBL3988442, “University of Dundee, Small-Polar-MMV Screening Library” (2021).
About 13,000 (27%) of roughly 48,000 compounds showed an effect of 50% or more. Some of the results follow.

Each compound was assayed on Wolbachia pipientis (assay: Anti-Wolbachia Cell-Based Screen). Conditions: 5 µM.
Assay type: functional
Parameters: scale not given: in the data most compounds retested in dose-response had high values

Row | Compound | Percent Effect [%]
1 | COc1cccc(F)c1CN1CCC(c2nccc(C)n2)C1 (centres undefined) | 140.3
2 | O=C(CN1CCCC1)N1CCCC1c1nc(O)cc(-c2ccccn2)n1 (centres undefined) | 91.97
3 | CN(C)S(=O)(=O)N1CC[C@]2(C[C@H](OCc3ccccn3)CO2)C1.O=C(O)C(F)(F)F | 14.62
4 | COCCC1COC2(CCN(C(=O)C3CCCCC3)CC2)C1 (centres undefined) | -0.113
5 | Cc1n[nH]c(C2CN(C(=O)c3csnn3)CCO2)n1 (centres undefined) | -23.45
6 | CC(=O)Nc1nc(-c2ccc(F)cc2)c[nH]1 | 8.711
7 | Cc1cccc(C(=O)N2CCN(S(C)(=O)=O)[C@@H]3CS(=O)(=O)C[C@@H]32)n1 | -7.495
8 | CC(C)N(C)S(=O)(=O)N(Cc1cccs1)CC1CCCO1 (centres undefined) | 1.212
9 | CSc1nc(C2CC2)nc(C)c1C(=O)NCc1ncc(C)o1 | 6.945
10 | CCn1c(C2CCN(C(=O)c3cc(CC(C)C)on3)CC2)nn(C)c1=O | 100.4
11 | N#CCCN(CC1CCOC1)S(=O)(=O)c1cccc(Cl)c1 (centres undefined) | -9.345
12 | c1ccc(CN2Cc3ccnn3CC(COCc3cccnc3)C2)nc1 (centres undefined) | -0.5546
13 | Cc1cnn(CC(=O)N2CCC(c3ccn4nccc4n3)CC2)c1 | 130
14 | CC1CCCCN1C(=O)c1nc2c(n1C(C)C)CCN(C)C2.O=C(O)C(F)(F)F (centres undefined) | 0.8763
15 | CCn1cnnc1C1CCN(C(=O)c2cccc(OC)c2OC)CC1 | 96.27
16 | O=C(O)C1(Cc2cc(-c3ccccc3F)no2)CCOCC1 | 118.9
17 | Cn1ccc(C(=O)N2CCCC(CNS(C)(=O)=O)C2)cc1=O (centres undefined) | -3.744
18 | CN(C)C[C@H]1OC[C@@H]2CCN(C(=O)c3cccn3C)C[C@@H]21.O=C(O)C(F)(F)F | -2.348
19 | CC1CN(C)c2ccccc2CN1C(=O)c1ccncc1 (centres undefined) | -3.17
20 | Cc1cccc(CN2CC[C@H]3CO[C@H](CNC(=O)N(C)C)[C@H]3C2)c1.O=C(O)C(F)(F)F | -5.522
21 | COc1ccc(NC(=O)N2CCCC2c2ccncc2)cn1 (centres undefined) | -8.379
22 | CCCc1nc(C)cc(N2CCNC(C(=O)NC3CC3)C2)n1 (centres undefined) | -8.099
23 | O=C(C1CC=CC1)N1CC[C@@H]2O[C@H](COCC3CCOCC3)CC[C@@H]21 | 2.259
24 | O=C(NCC1CC1)C1=NOC2(CCN(Cc3ccsc3)C2)C1 (centres undefined) | -10.07
25 | CC(C)Cc1cc(CNC(=O)c2ccccc2C2CCNC2)no1 (centres undefined) | 0.6659

Row | Compound | Percent Effect [%]
26 | COCCN(CCc1ccccc1)Cc1nc2c(cnn2C)c(=O)[nH]1 | 10.98
27 | CN(CCCC1CCCC1)C(=O)c1cc(CN2CCC(O)CC2)on1 | -12.63
28 | CCn1c(=O)c2sccc2n(CC(=O)Nc2cccc(Cl)c2)c1=O | 148.7
29 | Cc1cccnc1CNCC1(O)CCCN(Cc2ccc(F)cc2)C1=O (centres undefined) | 9.379
30 | O=C1NCCN1C1CCCN(Cc2coc(-c3ccc(F)cc3)n2)C1 (centres undefined) | -1.248
31 | O=C(c1ccccc1)N1CC2(CCNC2)OCc2ccccc21 (centres undefined) | 116.8
32 | COCC(=O)N[C@H](C(=O)NC(C)c1cccc(C)c1C)C(C)C (some centres undefined) | 4.041
33 | O=C(O)C(F)(F)F.O=C(c1ccco1)N1CC2(CCNCC2)c2cc(Cl)ccc21 | 104.6
34 | CCCC(=O)N(CCN1CCOCC1)c1nc2c(OC)ccc(C)c2s1.Cl | 15.71
35 | Cl.Cl.O=C([C@H]1CCCN1)N1CC2(CCNCC2)c2cc(Cl)ccc21 | 99.27
36 | CNC(=O)c1cccc(CCNc2ncc(Br)cn2)c1 | -10.19
37 | Cc1oncc1C(=O)N1CC[C@H]2[C@H](C[C@@H](CN(C)C)N2CC2CC2)C1.O=C(O)C(F)(F)F.O=C(O)C(F)(F)F | 105.6
38 | CCc1ccc(C2CC(=O)Nc3cc(OC)c(NS(C)(=O)=O)cc32)o1 (centres undefined) | 82.49
39 | COC(=O)C1(C)CCN(C(=O)NCCc2c(C)[nH]c3ccccc23)C1 (centres undefined) | -5.132
40 | Cc1noc(C)c1CC(=O)N1CCCC(Cn2ccnc2C)C1 (centres undefined) | 108.2
41 | CC(C)OCCC(=O)Nc1c(-c2ccc(F)cc2)ncn1C | 6.912
42 | O=C(O)c1ccc(F)c(S(=O)(=O)Nc2ccc(-n3cccn3)c(Cl)c2)c1 | -11.53
43 | COc1cccc2ccc(CN3CCN(c4cccnc4)CC3)nc12 | 1.116
44 | Cn1ccnc1CN1CCCN(C(=O)c2cccc(CC#N)c2)CC1 | 107.2
45 | CC(C)c1cc(N2CCC(N)CC2)n2nccc2n1 | -3.508
46 | O=S(=O)(c1cc(F)cc(F)c1)N1CCC(Oc2ccc(Cl)cn2)CC1 | 14.51
47 | Cc1ccnc(C2(C)CCCN2S(=O)(=O)c2c(C)noc2C)n1 (centres undefined) | 125.2
48 | CCOc1ccc(NC(=O)Nc2cc(N3CCCCC3)ncn2)cc1 | 16.35
49 | CNC(=O)[C@@H]1C[C@H]2CN(Cc3ccc(C)s3)C[C@H]2N1C(C)=O.O=C(O)C(F)(F)F.O=C(O)C(F)(F)F | 111.1
50 | CSCC[C@@H](CO)Nc1ccc(-c2nc(-c3ccccc3F)no2)cn1 | -8.084

Row | Compound | Percent Effect [%]
51 | CCOc1ccccc1-c1noc(CN2CCN(CCOC)CC2)n1 | 9.475
52 | CC(C)c1nn(C)c(Cl)c1CNC1CCOc2ccccc21.Cl (centres undefined) | -8.066
53 | CN1CCOC(CNCc2nc(-c3ccoc3)no2)C1 (centres undefined) | -1.201
54 | Cn1cnnc1-c1cncc(NCc2cccc3c2OCO3)c1 | -7.225
55 | Cl.Cl.c1ccc(-c2cnc3n2CCNC32CCNCC2)cc1 | -2.159
56 | CC(=O)c1ccccc1NC(=O)CCN1CCSCC1 | -1.71
57 | CC(c1nnc(-c2ccccc2)o1)N1CCC(Nc2ccccc2)CC1 (centres undefined) | 109.3
58 | Fc1cccc(-n2cc(CN3CCCCC3CCn3ccnc3)cn2)c1 (centres undefined) | -14.22
59 | Cc1ccn2ncc(C(=O)N3CCCC(c4noc(C)n4)C3)c2n1 (centres undefined) | 1.825
60 | Cc1nc(CN(C)C2CCN(CC(=O)N3CCOCC3)C2)no1 (centres undefined) | -5.301
61 | Cc1nc(C2CCCN2C(=O)CCOCc2ccccc2)no1 (centres undefined) | 99.19
62 | COc1cccc(CN(Cc2ccco2)Cc2cnc(C)n2C)c1.O=C(O)CC(O)(CC(=O)O)C(=O)O | 133.7
63 | O=C(c1ccco1)N1CCCC2(CCN(CCN3CCCC3)C2=O)C1 (centres undefined) | 0.2637
64 | CC(N)C(=O)N1CCC(Oc2cccc(C(F)(F)F)c2)CC1 (centres undefined) | -15.39
65 | O=C(c1ccc(-n2ccnc2)nn1)N1CCCCC1Cn1cccn1 (centres undefined) | -18.3
66 | O=C(O)C(F)(F)F.O=S(=O)(Cc1ccccc1)N1CCCn2cnc(CN3CCCC3)c2C1 | -19.91
67 | Cc1nc2c(c(NCc3ccc(-c4ccccn4)s3)n1)CCNCC2 | 3.518
68 | CN(C)c1ncccc1CNCc1cccc(O)c1 | 107.5
69 | Cc1ccc(C(=O)NC2CCN(C(=O)Nc3ccccn3)CC2)o1 | 4.828
70 | CN(C(=O)Cc1coc(-c2cccs2)n1)C1(C#N)CCC1 | 3.793
71 | Cc1ccc(C(=O)N2CCSCC2)cc1NC(=O)Cn1cncn1 | -1.948
72 | CSCc1ccc(CNCCCN2CCOCC2)o1 | 3.399
73 | CC(C)(C)OC(=O)N1CCCc2ccc(NCc3ncc[nH]3)cc21 | 1.363
74 | CC(C)c1nc(C2CCCN2c2ccnc(C3CCCC3)n2)no1 (centres undefined) | 0.08889
75 | Cc1ccc(S(=O)(=O)Nc2c(C)nc(N3CCCC3)nc2C)cc1 | 15.76

Row | Compound | Percent Effect [%]
76 | COc1ccccc1C1(CNc2ccc(C(=O)N(C)C)cn2)CC1 | 4.76
77 | CCNC(=O)c1ccc2c(c1)nc1n2CCN(C(C)C)C1 | 109.5
78 | Cc1ccc(CN2CCc3ncnc(C4CCOC4)c3CC2)s1.O=C(O)C(F)(F)F (centres undefined) | -17.37
79 | Cn1ccnc1CN(CCO)C(=O)c1nc2ccccc2s1 | -11.45
80 | CNC(=O)[C@@H]1C[C@@H](NC(=O)c2cn(C)nc2C)CN1Cc1sccc1C | 22.01
81 | O=C(CN1CCC2(CCCCC2)C1)NCC(F)(F)F | -17.09
82 | c1ncn(CC2CN(CCCOc3ccc4c(c3)OCO4)CCO2)n1 (centres undefined) | 97.52
83 | CCOCCNC(=O)c1cc(Br)c2c(c1)OCCO2 | -10.75
84 | COc1ccccc1CN1C(=O)O[C@@H]2CN(S(=O)(=O)N(C)C)C[C@@H]21 | -2.255
85 | Cn1c(=O)c2cc(C(=O)NCCOCC(F)(F)F)ccc2n(C)c1=O | 109.9
86 | CN1CCC(C(=O)NCc2nncn2-c2ccccc2)CC1=O (centres undefined) | -4.452
87 | CC(C)c1nc(C2CCCN2c2cnc3ccccc3n2)no1 (centres undefined) | -9.022
88 | Cc1cc(C)c(CNC(=O)NCc2nnc3n2CCC3)c(=O)[nH]1 | 8.689
89 | O=C(CN1CCS(=O)(=O)CC1)NC1CCCOc2ccccc21 (centres undefined) | 0.4653
90 | CS(=O)(=O)N1CCCC(C(=O)N2CCOc3ccccc32)C1 (centres undefined) | -6.293
91 | Cn1cccc1C(=O)N1CCC2(CCCN2S(C)(=O)=O)CC1 | -6.458
92 | O=S(=O)(Cc1ccccc1Cl)NCCCN1CCCC1 | -15.99
93 | Cc1nn(C)c(C)c1C(=O)NCc1cccnc1OC1CCCC1 | 2.821
94 | CCN(CC)C(=O)Cn1cc(C(=O)NCCc2scnc2C)nn1 | 5.922
95 | CC(=O)N1CCC(C(=O)NCc2cc[nH]n2)(c2ccccc2)CC1 | 107.6
96 | CCc1c(C(=O)O)nnn1-c1cccc(C)c1C | 95.29
97 | CC(C)N1CCCCC1CCn1cnc2cc(C(F)(F)F)ccc2c1=O (centres undefined) | 86.9
98 | Cc1cc(NC(=O)CN2CCOC(Cn3cccn3)C2)n(C)n1 (centres undefined) | -0.9893
99 | CC(C)c1nc(C(=O)N2CCc3ccccc3C2C(=O)O)cs1 (centres undefined) | -0.5058
